Experimental data taken from PubChem BioAssay (NCI).
Compounds without any hit were thinned out: in the full panel of roughly 83,000, 20% have a hit.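 Cell lines were cultured in 96-well plates, exposed to a single compound concentration, and assessed for percent growth 48 hours later.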 Active and inactive are the calls of the source. The calls were made as follows: active = growth percent below 10; inactive = the rest.

test system: HT29 colon; assay: NCI-60 one-dose screen, 48 h (100 = growth as untreated, 0 = no growth, -100 = all killed); conditions: 10 µM

Row | SMILES | growth
1 | CC1CCC2C(C)(C)C3CC12CC1OC13C (stereo unspecified) | 107% (inactive)
2 | COc1ccccc1NC(=O)C1=C(C)NC(C)=C(C(=O)Nc2ccccc2OC)C1c1cccc([N+](=O)[O-])c1 | 75.8% (inactive)
3 | Cc1cc(OCCO)cc(C)c1Cl | 113% (inactive)
4 | COc1ccc(/C=C/c2cccc[n+]2C)cc1 | 88% (inactive)
5 | O=C(O)CCCC(=O)O | 106% (inactive)
6 | O=[N+]([O-])c1ccc(/C=C/C=C/c2ccccc2)c(Cl)c1 | 90.3% (inactive)
7 | Cc1cc2nc(CC(=O)c3ccccc3)c(=O)[nH]c2cc1C | 97.5% (inactive)
8 | CCCCCCCCOC(=O)c1ccccn1 | 96.2% (inactive)
9 | CCC(C)(O)c1ccc(C)cc1 (stereo unspecified) | 107% (inactive)
10 | Oc1ccc(Cc2ccccc2)c2cccnc12 | 84.3% (inactive)
11 | O=[N+]([O-])c1cccc2nsnc12 | 105% (inactive)
12 | CC(C)CCCC(=O)O | 104% (inactive)

test system: SNB-75 CNS; assay: as above; conditions: 10 µM

Row | SMILES | growth
13 | CNc1nc(NC)c2cn[nH]c2n1 | 91.1% (inactive)
14 | O=C(CN1CCNCC1)N1CCOCC1 | 86.9% (inactive)
15 | CC1CCC2C(C)(C)C3CC12CC1OC13C (stereo unspecified) | 97.5% (inactive)
16 | COc1cc(OC)c2ccc(=O)oc2c1 | 85.3% (inactive)
17 | CCN(CC)CCCC(C)Nc1ccnc(/C=C/c2ccc(Cl)cc2)c1 (stereo unspecified) | -49.3% (active)
18 | COC1=CC(=O)c2nc(Cl)ccc2C1=O | 48.6% (inactive)
19 | N=c1c(C(=O)OCc2ccccc2)ncc(CCl)n1O | 83.6% (inactive)
20 | Cc1nc2c(ccc3ccccc32)s1 | 108% (inactive)
21 | O=S(=O)(O)CC(O)CN1CCN(CCO)CC1 (stereo unspecified) | 102% (inactive)
22 | Cc1cc(OCCO)cc(C)c1Cl | 124% (inactive)
23 | CC1Cc2ccccc2O1 (stereo unspecified) | 105% (inactive)
24 | O=c1cc(-c2ccccc2)oc2c1ccc1ccccc12 | 71.4% (inactive)
25 | CC(=O)c1ccc(C)c(N)c1 | 97.6% (inactive)
26 | COc1ccc(/C=C/c2cccc[n+]2C)cc1 | 83.2% (inactive)
27 | NC(=S)NN=C1CCCC1 | 99.3% (inactive)
28 | CCN(CC)c1ccc2nc3ccc(=[N+](CC)CC)cc-3oc2c1 | 1.61% (active)

Row | SMILES | growth
29 | CCCC(=O)Nc1ccc2c(c1)CN1C(=O)c3ccccc3C1=N2 | 104% (inactive)
30 | O=C(O)CCCC(=O)O | 85.7% (inactive)
31 | O=[N+]([O-])c1ccc(/C=C/C=C/c2ccccc2)c(Cl)c1 | 94.2% (inactive)
32 | CCCCCCCCOC(=O)c1ccccn1 | 84.4% (inactive)
33 | CC1C(=O)c2ccccc2CC1C(=O)O (stereo unspecified) | 82.2% (inactive)
34 | CCOc1ccc2[nH]c(=S)sc2c1 | 92% (inactive)
35 | CCC(C)(O)c1ccc(C)cc1 (stereo unspecified) | 91.7% (inactive)
36 | O=c1c2ccccc2c(Br)c(Br)c2ccccc12 | 119% (inactive)
37 | O=[N+]([O-])c1ccc(Sc2ccncn2)c([N+](=O)[O-])c1 | 81.8% (inactive)
38 | C/C(=C\c1cc(Cl)ccc1OCC(=O)O)[N+](=O)[O-] | 112% (inactive)
39 | COc1nc(N)nc2c1ncn2C1OC(CO)CC1O (stereo unspecified) | 89.7% (inactive)
40 | COc1cc(C(=O)N/N=C/c2cccc([N+](=O)[O-])c2)cc(OC)c1OC | 29.5% (inactive)
41 | CC1(C)Nc2cccc3c(N=Nc4ccc(N=Nc5ccccc5)c5ccccc45)ccc(c23)N1 | 73% (inactive)
42 | Oc1ccc(Cc2ccccc2)c2cccnc12 | 21.3% (inactive)
43 | O=[N+]([O-])c1cccc2nsnc12 | 96.7% (inactive)
44 | CC(C)CCCC(=O)O | 95.4% (inactive)

test system: SNB-19 CNS; assay: as above; conditions: 10 µM

Row | SMILES | growth
45 | CNc1nc(NC)c2cn[nH]c2n1 | 106% (inactive)
46 | O=C(CN1CCNCC1)N1CCOCC1 | 102% (inactive)
47 | CC1CCC2C(C)(C)C3CC12CC1OC13C (stereo unspecified) | 102% (inactive)
48 | COc1cc(OC)c2ccc(=O)oc2c1 | 99% (inactive)
49 | CCN(CC)CCCC(C)Nc1ccnc(/C=C/c2ccc(Cl)cc2)c1 (stereo unspecified) | 53.6% (inactive)
50 | COC1=CC(=O)c2nc(Cl)ccc2C1=O | 113% (inactive)
51 | N=c1c(C(=O)OCc2ccccc2)ncc(CCl)n1O | 95.6% (inactive)
52 | Cc1nc2c(ccc3ccccc32)s1 | 107% (inactive)
53 | CC(=O)OCC1OC(OC2=C(CC=C(C)C)C(=O)c3ccccc3C2=O)C(OC(C)=O)C(OC(C)=O)C1OC(C)=O (stereo unspecified) | 61.2% (inactive)
54 | O=S(=O)(O)CC(O)CN1CCN(CCO)CC1 (stereo unspecified) | 115% (inactive)
55 | Cc1cc(OCCO)cc(C)c1Cl | 106% (inactive)
56 | CC1Cc2ccccc2O1 (stereo unspecified) | 117% (inactive)
57 | O=c1cc(-c2ccccc2)oc2c1ccc1ccccc12 | 75.5% (inactive)
58 | CCOC(=O)C1=C(C)NC(=O)NC1c1cccs1 (stereo unspecified) | 113% (inactive)
59 | CC(=O)c1ccc(C)c(N)c1 | 99% (inactive)
60 | COc1ccc(/C=C/c2cccc[n+]2C)cc1 | 95.1% (inactive)
61 | NC(=S)NN=C1CCCC1 | 105% (inactive)
62 | CCN(CC)c1ccc2nc3ccc(=[N+](CC)CC)cc-3oc2c1 | -1.56% (active)
63 | CCCC(=O)Nc1ccc2c(c1)CN1C(=O)c3ccccc3C1=N2 | 110% (inactive)

Row | SMILES | growth
64 | O=C(O)CCCC(=O)O | 99.4% (inactive)
65 | O=[N+]([O-])c1ccc(/C=C/C=C/c2ccccc2)c(Cl)c1 | 99.7% (inactive)
66 | N#Cc1c(N)sc(=S)c2c1CCCC2 | 105% (inactive)
67 | CCCCCCCCOC(=O)c1ccccn1 | 105% (inactive)
68 | CCN(CC)C(=O)/C=C(/C)c1ccccc1 | 105% (inactive)
69 | CC1C(=O)c2ccccc2CC1C(=O)O (stereo unspecified) | 128% (inactive)
70 | CCOc1ccc2[nH]c(=S)sc2c1 | 103% (inactive)
71 | CCC(C)(O)c1ccc(C)cc1 (stereo unspecified) | 97.8% (inactive)
72 | O=c1c2ccccc2c(Br)c(Br)c2ccccc12 | 101% (inactive)
73 | O=[N+]([O-])c1ccc(Sc2ccncn2)c([N+](=O)[O-])c1 | 106% (inactive)
74 | C/C(=C\c1cc(Cl)ccc1OCC(=O)O)[N+](=O)[O-] | 117% (inactive)
75 | COc1nc(N)nc2c1ncn2C1OC(CO)CC1O (stereo unspecified) | 103% (inactive)
76 | O=c1cc2oc3cc(O)c(O)cc3c(-c3ccccc3O)c-2cc1O | 72.5% (inactive)
77 | COc1cc(C(=O)N/N=C/c2cccc([N+](=O)[O-])c2)cc(OC)c1OC | 69.7% (inactive)
78 | CC1(C)Nc2cccc3c(N=Nc4ccc(N=Nc5ccccc5)c5ccccc45)ccc(c23)N1 | 124% (inactive)
79 | Oc1ccc(Cc2ccccc2)c2cccnc12 | 19.6% (inactive)
80 | O=[N+]([O-])c1cccc2nsnc12 | 98.4% (inactive)
81 | CC(C)CCCC(=O)O | 101% (inactive)
